This is a sample that favours compounds with a hit; in the whole collection about 4% have one here.
D1 agonist: Allosteric Agonists of the Human D1 Dopamine Receptor: qHTS | D(1A) dopamine receptor (Homo sapiens), P21728 | HEK293 T-REx D1 cells, calcium flux, agonist mode | activation, % at 2 µM | 1% of 360,000 active; also: 0% is about no effect
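Tetracycline-induced HEK293 TREx D1 cells, force-coupled to calcium signalling, were dye-loaded with a no-wash calcium kit. Compound was pin-added after a 10 s baseline. Fluorescence was read kinetically at 1 cycle/s for 180 s, with calcium rises flagged as agonism.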
TRHR PAM: qHTS for Small Molecule Agonists and Allosteric Enhancers of Human TRH Receptor: Primary Screen for Enhancers. Thyrotropin-releasing hormone receptor (Homo sapiens), P34981. TRHR cells, fluo-8 calcium fluorescence, EC20 TRH enhancement. enhancement, % at 2 µM. 0.66% of 360,000 active. AID 493056, 2011; in the data active = enhancement above about 30%; also: 0% is about no effect
Target sequence (P34981 whole entry, looked up): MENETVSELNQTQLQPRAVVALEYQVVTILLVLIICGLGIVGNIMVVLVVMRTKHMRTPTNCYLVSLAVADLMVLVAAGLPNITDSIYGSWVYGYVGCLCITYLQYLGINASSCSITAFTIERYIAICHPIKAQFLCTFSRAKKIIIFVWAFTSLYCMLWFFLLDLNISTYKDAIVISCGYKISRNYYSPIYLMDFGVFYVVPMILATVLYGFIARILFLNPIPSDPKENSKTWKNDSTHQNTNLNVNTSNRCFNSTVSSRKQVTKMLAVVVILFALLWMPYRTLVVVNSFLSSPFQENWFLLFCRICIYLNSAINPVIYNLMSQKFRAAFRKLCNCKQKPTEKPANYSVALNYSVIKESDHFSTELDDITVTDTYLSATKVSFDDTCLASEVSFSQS
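TRHR-expressing cells loaded with fluo-8 calcium dye were read kinetically (ex 480/em 530) during compound addition, then stimulated with an EC20 of TRH (10 nM final). Enhancement of the Gq-mediated intracellular calcium response was scored.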
D1 potentiator: Potentiators of Human D1 Dopamine Receptor: qHTS; D(1A) dopamine receptor (Homo sapiens), P21728; HEK293 TREx D1 cells, calcium flux, dopamine EC20 potentiation; potentiation, % at 10 µM; 0.036% of 360,000 active; AID 504651, 2011; in the data active = potentiation above about 30%; also: 0% is about no effect
TRHR ag: qHTS for Small Molecule Agonists and Allosteric Enhancers of Human TRH Receptor: Primary Screen for Agonists | Thyrotropin-releasing hormone receptor (Homo sapiens), P34981 | TRHR cells, calcium flux fluo-8, FDSS agonist mode | activation, % at 2 µM | 0.18% of 360,000 active; also: 0% is about no effect
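Steps: seed TRHR cells overnight; add fluo-8 no-wash Ca dye, RT 30 min–1.5 h; record 10 s baseline; pin-transfer compounds; monitor fluorescence 1 cycle/s for the agonist window. Calcium increases flag candidate agonists.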
GRP78 ERSR act: qHTS for Inducers of the Endoplasmic Reticulum Stress Response (ERSR) in Human Glioma: qHTS; U87-MG GRP78 promoter luciferase reporter, 16 h; Potency, µM, without a hit: top-dose activation, most hits filed as activators; 0.02% of 420,000 active; AID 602332, 2012; active = well fitted activation curve with a large enough effect; also: potency is read from the fitted curve at half-maximal effect; series mostly up to about 76 µM; % of control where 0% means no effect; nearly all actives have a fitted effect of over 35% in size
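Stably transfected U87-MG human glioma cells carrying a GRP78-based luminescent sensor were seeded at 1000 cells/well, pin-dosed with compounds and incubated 16 h. Luciferase reagent was then added, and end-point luminescence was read after 10 min at room temperature.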
D1 antag: Antagonist of Human D 1 Dopamine Receptor: qHTS; D(1A) dopamine receptor (Homo sapiens), P21728; HEK293 TREx D1 cells, calcium flux, dopamine EC80; hits give low values; activity change, negative = inhibition, % at 10 µM; 3.2% of 360,000 active; AID 504652, 2011; in the data active = activity change below about -30%; also: % is scaled to controls: 0 for no effect and ±100 for the full control effect
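Calcium flux readout: force-coupled, inducible Hek293 Trex D1 line, cells induced overnight at 30 C with tetracycline, dye-loaded 30–90 min at RT. Antagonism scored against EC80 dopamine challenge given 180 s after compound.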
* marks the source's active call; other numbers are inactive results; x = no result shown; ! = not active in a repeat. Rule as the data show it, unless noted: active = activation above about 30%; inactive = the rest.

SMILES	D1 agonist	TRHR PAM	D1 potentiator	TRHR ag	GRP78 ERSR act	D1 antag
COCCn1c(=NC(=O)CSCC(=O)N2CCOCC2)sc2ccccc21	0	1	-5	0	-3%	-46*
O=C(c1ccccc1)N1CCN(C(=O)c2ccc3c(c2)OCO3)CC1	1	2	-1	1	-2%	4
Cn1nccc1C(=O)NCC1CCC2(CCN(Cc3ccc(-c4ccc(Cl)cc4)o3)CC2)O1 (configuration not stated)	x	x	x	x	0%	x
CN1CCN(c2ncc3nc(-c4ccccc4)c(=O)n(CCc4ccccc4)c3n2)CC1	x	x	x	x	-4%	x
Cc1ccc(O)c(-c2[nH]ncc2C(=O)c2ccc(Cl)cc2)c1	12	8	-8	1	-2%	-34*
Cc1ccc(S(=O)(=O)N2CCN(CC(=O)Nc3ccnn3C3CCCC3)CC2)cc1	2	-7	-11	-1	-1%	-37*
O=C(Nc1c(-c2ccccc2)nc2ccccn12)c1ccccc1F	2	-10	-4	-1	-5%	-75*!
O=C(c1ccccc1)c1ccc(OCC(O)CNCc2cccc(Cl)c2)cc1 (configuration not stated)	43*	7	-2	3	-15%	-5
O=C1C2C(c3ccccc3)=NN(c3ccccc3)C2C(=O)N1c1ccccc1 (configuration not stated)	0	-2	0	0	-2%	1
N#C/C(=C/c1ccc(-c2ccccc2)o1)c1nc(-c2cccs2)cs1	215*	0	-6	68*	6%	-8
CCc1ccc(S(=O)(=O)c2cn(C)c3cc(N4CCCCC4C)c(F)cc3c2=O)cc1 (configuration not stated)	5	2	0	-1	-4%	26
N#Cc1cc(C(=O)c2cc(F)ccc2O)cn(-c2nccs2)c1=O	306*	4	-7	183*	-6%	7
Cc1ccc(CNC(=O)c2nc(SCc3ccc(F)cc3)ncc2Cl)cc1	21	42*	2	4	-3%	4
OCCCCNCc1ccc(OCc2ccc(Cl)cc2)cc1	26	9	-5	1	5%	-51*
O=C(NC(=S)Nc1ccc(N2CCCCC2)cc1)c1cccs1	0	1	6	1	1%	-6
CCC(=O)N1CCc2cc(Br)cc(S(=O)(=O)N3CCCC(C(=O)NCc4ccc(OC)cc4)C3)c21 (configuration not stated)	-1	-7	1	-1	-4%	-17
CC1=CC(=O)NS(=O)(=O)O1	x	x	x	x	-3%	x
Cc1cnc(-n2ncc(C(=O)NCCc3ccccn3)c2C)nc1-c1ccc(F)cc1	x	x	x	x	-2%	x
CCCCCCCCOc1ccccc1C(=O)Nc1ccc(C(=O)OCC[N+](C)(CC)CC)cc1	x	x	x	x	-6%	x
COc1ccccc1N1CCN(C(=O)c2cc3ccc4ccc(C)[nH]c4c3n2)CC1	3	-7	3	-1	-6%	-3
O=C(NCc1ccco1)c1c(F)c(F)c(F)c(C(=O)NCc2ccco2)c1F	1	-6	-2	0	-5%	-33*
O=S(=O)(NCCNc1ncc(C(F)(F)F)cc1Cl)C(F)(F)F	24	-4	-9	4	2%	7
COc1ccc(N=Nc2nc3ccc(Br)cc3n2C)cc1	343*	4	1	0	-3%	24

Assay outcomes: PubChem, National Center for Advancing Translational Sciences (NCATS)
